# Screens from PubChem BioAssay.
# HT1080 IDH1KD tx: kills HT-1080 cells with IDH1 knockdown. HT-1080 IDH1 knockdown viability, ATP luminescence, 48 h. Potency, µM (top dose mostly 46.1 µM), hits mostly cytotoxic. actives 2% (n = 360,000)
#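 % activity derives from luminescence (CellTiter-Glo), normalised to DMSO and no-cell wells. HT-1080-IDH1KD cells, 750/well, had 48 h compound exposure at 37 °C.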
# DT40 TDP1 no CPT: qHTS for Inhibitors of human tyrosyl-DNA phosphodiesterase 1 (TDP1): qHTS in cells in absence of CPT. actives 15% (n = 420,000). DT40 Tdp1-/- hTDP1 cells, no CPT, ATP luminescence, 48 h. AID 686978, 2013. Potency, µM (doses to about 46.2 µM), usual class: inhibitors; note: nearly all actives have a fitted effect of over 55% in size
#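 Seeded 400 DT40-hTDP1 cells/well (vehicle DMSO, no 20 nM CPT); pinned compounds; ≥48 hr at 37 °C; CellTiter-Glo luminescence as viability measure.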
# TDP1 cell CPT: growth inhibition of DT40 Tdp1-/-;hTDP1 cells with camptothecin (screen for TDP1 inhibitors); chicken DT40 Tdp1-/-;hTDP1 cells + 20 nM CPT, ATP luminescence, 48 h; Potency, µM (series often up to 46.2 µM), usual class: inhibitors; actives 12% (n = 420,000); AID 686979; note: nearly all actives have a fitted effect of over 55% in size
#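 Chicken DT40 Tdp1-/- cells stably complemented with human TDP1 were seeded at 400 cells/well in medium containing 20 nM camptothecin, exposed to pin-transferred compounds, and grown at 37 °C for at least 48 hr. Viability was read as ATP luminescence.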
# HT1080-NT tox: kills 2HG-producing HT-1080-NT fibrosarcoma cells | HT-1080-NT fibrosarcoma viability, CellTiter-Glo ATP luminescence, 48 h | actives 1.6% (n = 360,000) | AID 686970 | Potency, µM (series often up to 46.1 µM), hits mostly cytotoxic;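 note: NT is the 2HG producing partner of a matched IDH1 knockdown line; nearly all actives have a fitted effect of over 55% in size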
#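 Toxicity toward the 2HG-producing NT line was scored as %Activity, normalised to DMSO and no-cell wells, from CellTiter-Glo luminescence after 48 hours' treatment.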
# IL-1B inflam inh: inhibitors of inflammasome signaling (IL-1 beta secretion). THP-1 LPS/ATP IL-1B secretion, AlphaLISA, 16 h; stronger effect = lower value. actives 4.7% (n = 360,000). activity change, % at 57.5 µM; in the data active = activity change below about -50%; inconclusive = mostly about -30% to -49%
#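 Secreted IL-1B measured by AlphaLISA bead assay after 16 h compound exposure of THP-1 cells; compounds (final up to 57.5 uM) added 1 h before LPS (250 ng/mL) and ATP (1.25 mM) stimulation; lower signal means less secretion.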
# 12-LOX inh: inhibitors of human 12S-lipoxygenase ALOX12. actives 1.1% (n = 580,000). P18054. purified 12hLO, xylenol orange hydroperoxide absorbance. Potency, µM (doses to about 108 µM), actives largely listed as inhibitors. AID 1671190
# Target sequence (P18054 whole entry, looked up): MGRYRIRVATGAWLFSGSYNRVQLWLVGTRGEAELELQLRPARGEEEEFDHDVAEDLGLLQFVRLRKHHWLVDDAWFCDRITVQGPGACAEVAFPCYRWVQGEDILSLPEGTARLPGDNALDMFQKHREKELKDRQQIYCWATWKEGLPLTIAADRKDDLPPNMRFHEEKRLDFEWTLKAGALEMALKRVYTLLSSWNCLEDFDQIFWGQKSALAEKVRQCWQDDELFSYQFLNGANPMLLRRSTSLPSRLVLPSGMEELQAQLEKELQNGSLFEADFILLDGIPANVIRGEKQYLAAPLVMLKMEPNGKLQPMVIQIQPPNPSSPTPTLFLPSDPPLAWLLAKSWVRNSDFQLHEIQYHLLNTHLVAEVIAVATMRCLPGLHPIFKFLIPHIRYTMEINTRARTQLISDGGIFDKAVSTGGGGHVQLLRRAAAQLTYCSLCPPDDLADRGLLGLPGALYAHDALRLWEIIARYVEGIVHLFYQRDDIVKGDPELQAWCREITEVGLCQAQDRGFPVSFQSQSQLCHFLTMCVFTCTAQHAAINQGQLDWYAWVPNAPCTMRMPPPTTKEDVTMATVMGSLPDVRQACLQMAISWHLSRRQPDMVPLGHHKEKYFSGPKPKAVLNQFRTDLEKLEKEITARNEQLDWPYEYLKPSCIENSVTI
#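 Purified human 12hLO at 150 nM in 25 mM Hepes, 0.01% Triton X-100, pH 7.0, preincubated 15 min at room temperature with compound. Reaction started with 40 uM arachidonic acid, 30 min at room temperature. Hydroperoxide measured by Fe-xylenol orange, 573/405 nm absorbance ratio.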
# A number is an active result; - = inactive; ? = inconclusive; . = no result shown; ! = not active in a repeat; [ ] = dose if it differs, or a comment. Many of the other results were omitted from the sample, so hits are more common in it than they were. Unless noted, calls come from the whole dose curve; as a rule, active = well fitted curve in the direction sought with a large enough effect; inconclusive = small, poorly fitted or top-dose-only effect, or another doubt; inactive = no such curve, though single readings can be large; an effect the other way counts as inactive or inconclusive.
SMILES,HT1080 IDH1KD tx,DT40 TDP1 no CPT,TDP1 cell CPT,HT1080-NT tox,IL-1B inflam inh,12-LOX inh
Cc1ccc2nsnc2c1NC(=O)COc1ccccc1F,-,-,-,-,-,-
CCn1nc(C(=O)N2CC(C(=O)N3CCOCC3)Oc3ccccc32)c2ccccc2c1=O (stereo not drawn),.,.,.,.,.,-
O=C(Nc1ccc(Cl)c(Cl)c1)Oc1ccc(NC(=O)c2ccco2)cc1,-,26µM,?,-,-88,-
O=C(N[C@@H]1CN(Cc2ccoc2)C[C@H]1CO)c1cccnc1,.,.,.,.,.,-
O=C1CC(c2ccccc2Oc2cccc(Cl)c2)C(n2cncn2)C(=O)C1C1NCCc2ccccc21 (stereo not drawn),-,-,-,-,-,32µM
Cc1ccc(CNC(=O)C2CC2)cn1,.,.,.,.,.,-
COC(=O)[C@]12CCCCC=C1N(CCc1ccc(OC)c(OC)c1)C(=O)[C@H](CC(=O)NCc1cccc3ccccc13)C2,?,9.2µM,10µM,?,-,-
COc1ccc(Oc2nc3c(C)cccn3c(=O)c2/C=C(\C#N)C(N)=O)cc1,?,1.84µM,?,?,-,-
Cc1ccc(C)c(OCCCNC2CCCC2)c1C,-,9.2µM,23.1µM,-,-,-
CCOc1ncccc1C(=O)N1CCN(c2cccc(C)c2C)CC1,0.18µM,0.58µM,0.52µM,0.18µM,-,-
Cc1ccccc1CS(=O)(=O)c1nnc([C@H](Cc2ccccc2)NC(=O)OC(C)(C)C)o1,1.78µM,2.06µM,0.651µM,5.01µM,?,-
Cn1nc(C(=O)Nc2c(-c3ccccc3)nc3sccn23)c2ccccc2c1=O,-,13µM,21µM,-,-,-
COc1ccc(/C=C/C(=O)Nc2ccc(C(N)=O)cc2)cc1OC,?,-,-,?,-,-
COc1ccc(Cn2cc(C(=O)c3ccc(F)cc3)c(=O)c3cc4c(cc32)OCCO4)cc1,.,?,?,.,.,-
CC[C@]12c3[nH]c4cc(-c5ccco5)ccc4c3CCN1C(=O)[C@@H](CC(=O)NCc1ccco1)C[C@@H]2C(=O)N1CCN(C(=O)C2CC2)CC1,-,16µM,16µM,-,-,?
COC(=O)c1ccc(C(NC(=O)OCc2ccccc2)/C(F)=C/[C@@H](C)C(=O)NCc2ccc(-c3ccccc3)cc2)cc1 (stereo partly drawn),-,?,16µM,-,-,.
CCN(CC)CCOc1ccc(Cc2ccccc2)cc1,.,21µM!,24µM!,.,.,?
c1ccc(-c2nnc(C(c3ccccc3)c3ccccc3)o2)cc1,-,18µM,26µM,-,-,-
COc1cccc(-c2ccc3ncnc(NCc4ccccc4OC)c3c2)c1,.,14.6µM,?,.,.,?
COc1ccc(CC(=O)N2CCc3cc(OC)c(OC)cc3C2COc2ccc(F)cc2)cc1 (stereo not drawn),.,16.4µM,13µM,.,.,-
CCOC(=O)C(=CNc1cc(C(F)(F)F)ccc1N1CCOCC1)C(=O)OCC,-,16µM,?,-,-53,-
O=c1oc2cc(O)ccc2c2ccccc12,-,-,-,-,-,?
O=[N+]([O-])c1ccc(NCc2ccc(Cl)cc2)nc1,-,-,-,-,-78,-
C[C@H](CO)N1C[C@H](C)[C@@H](CN(C)Cc2ccc(-c3ccccc3)cc2)Oc2c(NS(=O)(=O)c3ccccc3)cccc2C1=O,-,18.4µM,20.6µM,-,?,-
Cc1cccnc1C(NC(=O)C1CCN(CCCOc2ccccc2)CC1)c1ccc(F)cc1 (stereo not drawn),-,?,?,-,-,?
SMILES,HT1080 IDH1KD tx,DT40 TDP1 no CPT,TDP1 cell CPT,HT1080-NT tox,IL-1B inflam inh,12-LOX inh
O=C(Nc1ccc(Nc2ccccc2)cc1)c1cc([N+](=O)[O-])ccc1Cl,18.4µM,16.4µM,?,?,-67.5,-
O=Cc1ccccc1Oc1ccc(F)c(Cl)c1,.,.,.,.,.,-[12.5 µM]
COc1cccc(NC(=S)/C(=C(\[O-])c2ccc(C)c([N+](=O)[O-])c2)[n+]2ccccc2)c1,-,-,-,-,-,-
Cc1c(/C=N\NC(=O)C2COc3ccccc3O2)c2ccccc2n1C (stereo not drawn),0.65µM,0.92µM,0.73µM,0.65µM,-,-
O=C1N(c2ccccc2)c2ccccc2C12CCN(Cc1cccc3ccccc13)C2 (stereo not drawn),.,.,.,.,.,-[6.33 µM]
CCOC(=O)Cc1ccc(NC(=O)Nc2nnc(N3CCCCC3C)s2)cc1 (stereo not drawn),.,12µM,12µM,.,.,-
O=[N+]([O-])c1ccccc1S(=O)(=O)Nc1cccc(-c2ccc3nncn3n2)c1,-,?,-,-,-,-
COc1ccc(-c2ccc(NS(=O)(=O)c3cc(C)c(C)cc3C)cc2)nn1,.,?,21µM,.,.,?
O=C(Nc1ccncc1)c1cc(S(=O)(=O)N2CCCCC2)ccc1Cl,-,?,9.2µM,-,-,-
c1cncc(CNc2cc(-c3ccoc3)ncn2)c1,.,-,-,.,.,?
CC(=O)OCC1=C(C(=O)O)N2C(=O)C(NC(=O)c3ccc(COc4ccc(Cl)cc4)o3)C2SC1 (stereo not drawn),-,?,-,-,?,39.8µM
CC[C@]12c3[nH]c4cc(-c5ccco5)ccc4c3CCN1C(=O)[C@@H](CC(=O)NCC13CC4CC(CC(C4)C1)C3)C[C@@H]2C(=O)N1CCN(C(=O)c2ccco2)CC1,?,21µM,9.2µM,?,-54,-
Cc1ccc2nc(C)c(C(=O)NC(C)c3ccccc3)cc2c1 (stereo not drawn),.,.,.,.,.,-
CC(C)(C)OC(=O)N[C@@H](Cc1ccccc1)c1nnc(S(=O)(=O)Cc2ccccc2)o1,.,.,.,.,.,-
O=C(Nc1ccccc1O)c1cc(S(=O)(=O)N2CCOCC2)ccc1Cl,-[9.24 µM],?,-,-,-,.
O=C(Cn1cnc2c(Cl)cc(Cl)cc2c1=O)N1CCCC1c1ccc2c(c1)OCCO2 (stereo not drawn),.,.,.,.,.,-
Cc1cccc(C(=O)NCC(c2cccs2)S(=O)(=O)c2cccs2)c1 (stereo not drawn),.,15µM,?,.,.,-
CCCOc1ccc(C(=O)Nc2nonc2C)cc1,.,.,.,.,.,-
Cc1cc2ccccc2n1CC(=O)Nc1ccc(OCC(N)=O)cc1,.,.,.,.,.,-
C/C(=N\NC(=O)c1ccccc1O)c1c(O)cc(C)oc1=O,10µM,?,?,?,-,-
CC1CCN(CCOCCOc2ccc(Cl)cc2Br)CC1,?,21µM,13µM,?,?,?
CC(C)(C)C(=O)Cn1c(=N)n(Cc2ccccc2Cl)c2ccccc21,-,25.9µM,25.9µM,-,-,?
Cc1cc(C(=O)NCc2ccc(Cl)cc2)c2c(C)nn(-c3ccccc3)c2n1,.,-,-,.,.,-
CCOc1ccc(CN2CCN(C(=O)c3cccc(F)c3)CC2)cc1,-[9.24 µM],-,-,?,-59.6,?
CCN(CC)C(=O)C1CCN(Cc2cccc(OCc3ccccc3)c2)CC1,-,?,-,-,-,?
CC(C)(C)C(=O)N1CCN(c2ncnc3scc(-c4ccccc4)c23)CC1,?,?,?,-,-56.0,-
CC(C)CCN1CCC2(CC1)C(=NC1CCCCC1)NC(=O)N2c1cc(F)cc(F)c1,.,.,.,.,.,-[6.33 µM]
Cc1ccc(/C=C/C(=O)c2cccs2)cc1,.,.,.,.,.,-
